The values that follow come from PubChem BioAssay (EPA / NIEHS).

Structures are written as SMILES. Records with an inconclusive call do not appear. Activity calls are given as the source filed them. The calls were made as follows: active = hit-call score of the fitted dose curve at least 0.9, where 1 is the maximum; inconclusive = response in the unintended direction; inactive = score below 0.9.

A short description of the test: ATG_XTT_Cytotoxicity: Cytotoxicity Assessment in the Attagene TRANS-FACTORIAL HepG2 Assay (AID 2283584). In outline: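 Viability endpoint from XTT after 24 h chemical exposure of reporter-transfected human HepG2 liver cells; signal loss fitted relative to DMSO negative control.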
In the case of `CC(=O)OCc1ccco1`, the call was inactive.

`CC1(C)O[C@@H]2C[C@H]3[C@@H]4C[C@H](F)C5=CC(=O)CC[C@]5(C)[C@H]4[C@@H](O)C[C@]3(C)[C@]2(C(=O)CO)O1`: the compound was classed as inactive. The result for `O=CC1CC1` reads “inactive”; that for `N#CCc1ccc(Cl)cc1Cl`, “inactive”; that for `Cc1ccc([N+](=O)[O-])cc1S(=O)(=O)O`, “inactive”. `C=CC(C)(C)C`: the result was inactive. With `O=C(O)CC(C(=O)O)C(CC(=O)O)C(=O)O` (centres undefined), the outcome was inactive. On to `CCCCCC/C=C\CCCCCCCC(=O)O`, for which the call was inactive. For the compound `O=C(Cl)c1cc(C(=O)Cl)cc(C(=O)Cl)c1`, the result was inactive. With `COCC(C)N` (centres undefined), the compound was called inactive. Regarding `Cc1cccc(N(C)C(=S)Oc2ccc3ccccc3c2)c1`, the compound was classed as inactive. Turning to `CC1=CC[C@H](C(C)C)C=C1`, the outcome was inactive. As for `Cc1ccc(OC(=O)CC(C)C)cc1`, the outcome was inactive. As for `C=CC(=O)OCCC(=O)O`, the compound was called inactive. For `O=C(O)c1cc(Cl)cc([N+](=O)[O-])c1Cl` the value was “inactive”. With `Nc1nc2ccccc2[nH]1`, the compound was called inactive. As for `COCCOCCOCCOCCOC`, the outcome was inactive. Turning to `CNC(=S)N(C)C`, the result was inactive. The result for `O=C(Nc1cccc(C(F)(F)F)c1)c1cc(Br)cc(Br)c1O` reads “inactive”; that for `O=S(=O)(O)c1ccc2cc(O)c(S(=O)(=O)O)cc2c1`, “inactive”. `CC(=O)C=CC1C(C)=CCC(C)C1(C)C` (centres undefined): the call was inactive.

With `O=C1CCCCCCCCCCCCCCCO1`, the result was inactive. For the compound `CCC(CO)CO`, the call was inactive. Turning to `NC(=O)NNC(N)=O`, the compound was classed as inactive. For `CCN(CC#N)c1cccc(C)c1` the value was “inactive”; for `COC=O`, “inactive”.

Regarding `COC(=O)c1ccc2cc(C(=O)OC)ccc2c1`, the result was inactive.

Turning to `CN1C(=O)N(C)C(O)C1O` (centres undefined), the call was inactive.

In the case of `CC(C)c1ccc(C#N)cc1`, the compound was called inactive. The result for `CC1(C)[C@H]2CC[C@]1(C)C(=O)C2` reads “inactive”; that for `OCCNCc1ccccc1`, “inactive”; that for `CCCCCCCCCCCCCCCC[N+](C)(C)CC`, “inactive”. The result for `OCCCS` reads “inactive”. In the case of `OCCN(CCO)c1ccccc1`, the outcome was inactive. For `O=C1C=CC(=O)O1`, the compound was called inactive. With `Cc1cc(C)c(C)c(O)c1`, the result was inactive. `C[Si](C)(CCCN)O[Si](C)(C)CCCN`: the compound was called inactive. As to `COC(=O)c1ccccc1OC`, the result was inactive. The result for `CCCCCCCCCCOC(C)=O` reads “inactive”.
